# Out of some 320,000 compounds screened, about 2,100 (0.66%) were called active. Not shown: some 53% with an inconclusive outcome. Calls follow the shape of the dose curve; as a rule, active = well fitted inhibition curve with a large enough effect in the signal ratio, with a control signal flat (not every such curve was filed as active); inconclusive = small, poorly fitted or top-dose-only effect, or effect the other way, or a change in a side signal; inactive = flat fitted curve, though single readings scatter; the % refers to the signal ratio. Many of the other results were omitted from the sample, so actives are more common in it than they were.
# Experiment: qHTS Assay for Lipid Storage Modulators in Drosophila S3 Cells;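 as to cell number change: cells counted by Cell Tracker Red CMTPX staining in the red channel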; as to lipid storage change, negative = inhibition: % is scaled to controls: 0 for no effect and ±100 for the full control effect
# Settings: BODIPY lipid droplet fluorescence, 18-24 h, cells fed with added oleic acid; cell number change: measured here: cell count max response; series mostly up to 46.1 µM; lipid storage change, negative = inhibition: at the top concentration
# Method in brief: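 Laser-scanning cytometry quantifies lipid droplet accumulation (500–530 nm total intensity; droplet/cell object ratio) in oleic acid-fed (400 uM added) Drosophila S3 cells treated with a concentration series. 20 uM Triacsin C defined 100% inhibition.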
# Potency is read from the fitted curve at half-maximal effect.
SMILES,"lipid storage change, negative = inhibition",cell number change,outcome,Potency
Cc1cccn2c(=O)c3cc(C(=O)NCCCN4CCCC4=O)n(C)c3nc12,,,inactive,
Nc1cc(N)nc(SCC(=O)N2CCCCC2)n1,6.72% (inactive),2.45%,,
O=C(NC1CCCCC1)c1ccc2c(c1)OCO2,3.69% (inactive),1.32%,,
COCCOCC(=O)Nc1ccc(S(=O)(=O)Nc2cc(C)nc(C)n2)cc1,-12.7% (inactive),21.3%,,
C=CCNC(=S)NNC(=O)c1ccc(OCC)cc1,-0.066% (inactive),-9.79%,,
COc1ccc(S(=O)(=O)N(C(=O)c2ccncc2)c2ccc(OC(=O)c3ccncc3)cc2)cc1,2.27% (inactive),-3.33%,,
Cc1cccc(NC(=S)NC(C)C(c2ccccc2)N2CCN(C)CC2)c1C (centres undefined),-11.9% (inactive),-10.3%,,
COc1ccc(C(=O)OCc2ccc(C)cc2)cc1S(=O)(=O)N1CCOCC1,15.6% (inactive),0.435%,,
C[C@H](NC(=O)C1CCN(S(=O)(=O)c2ccccc2)CC1)C(=O)NCc1ccc(F)cc1,25.5% (inactive),,,
CN(C)Cc1c(C(=O)N/N=C/c2ccccc2OCc2c(F)cccc2Cl)nnn1-c1nonc1N,,0.435%,,4.11 µM (active)
Nc1ccc(-n2nnnc2CN2CCOCC2)cc1,10.8% (inactive),0.0095%,,
COc1cc2c(cc1OC)C(c1ccc3c(c1)OCO3)C1=C(CC(C)(C)CC1=O)N2 (centres undefined),-20.1% (inactive),-17.2%,,
O=C(NCCO)C(=O)NCC1OCCCN1S(=O)(=O)c1cc(F)ccc1F (centres undefined),27.4% (inactive),0.587%,,
O=C(NCC1CC1)c1ccc2c(c1)S(=O)(=O)c1cc(Cl)ccc1C2=O,5.36% (inactive),7%,,
COc1ccc(OCC(=O)OCC(=O)NC2CCCCC2C)cc1 (centres undefined),-7.59% (inactive),5.06%,,
COc1ccc(OC)c(NC(=O)c2cc(-c3c(C)cc(C)cc3O)n[nH]2)c1,,13.7%,,0.206 µM (active)
COc1ccccc1NC(=O)c1cccc2c(Br)cccc12,,-20.6%,inactive,
CO/N=C/CC(=O)Nc1ccc(F)cc1F,1.73% (inactive),16.8%,,
CCOC(=O)c1cc(-c2ccc(OC)cc2)n(CCC(=O)NC2CCN(Cc3ccccc3)CC2)c1C,4.21% (inactive),11%,,
C/C(CC(=O)Nc1ccc(Cl)cc1Cl)=N\NC(=O)c1ccncc1,15.2% (inactive),23%,,
Nc1ncc(S(=O)(=O)c2ccc(Cl)cc2)c(N)n1,,19.4%,inactive,
Cc1nc2c(sc3nc(N4CCOCC4)c4c(c32)CC(C)(C)OC4)c(-c2ccc(Cl)cc2)c1C(=O)O,,-7.08%,,16.4 µM (active)
CCOC(=O)C1(CC2CC2)CCN(C(=O)c2cc(C3CC3)nc3ccccc23)CC1,,-20.4%,,25.9 µM (active)
CCC1Sc2ccc(S(=O)(=O)CCC(=O)Nc3ccc(OC(F)(F)F)cc3)cc2NC1=O (centres undefined),,2.14%,inactive,
COC(=O)c1ccc(CSc2nnc(N)s2)cc1,21.3% (inactive),1.22%,,

SMILES,"lipid storage change, negative = inhibition",cell number change,outcome,Potency
Cc1cc(NC(=O)c2ccco2)ccc1NC(=O)c1ccco1,-6.74% (inactive),11.3%,,
CCCN(CCC)Cc1c(C(=O)N/N=C/c2ccco2)nnn1-c1nonc1N,4.78% (inactive),1.25%,,
COC(=O)c1ccc(N2C(=O)c3cc(N4CCOCC4)c([N+](=O)[O-])cc3C2=O)cc1,1.86% (inactive),0.29%,,
COc1ccc(C(c2nnnn2C(C)C)N2CCN(C(=O)c3ccco3)CC2)cc1 (centres undefined),,10.1%,,0.0259 µM (active)
CN(Cc1ccc(F)cc1)S(=O)(=O)c1nnc(NC(=O)c2ccccc2)s1,,3.05%,inactive,
O=C(NC1CCCC1)C(c1ccccc1)N(Cc1cccnc1)C(=O)Cc1cccs1 (centres undefined),17.7% (inactive),-1.03%,,
Cc1cc(NC(=O)C(C)SCC(=O)Nc2nc3c(F)cc(F)cc3s2)no1 (centres undefined),-0.525% (inactive),-16.6%,,
O=C1/C(=C/c2cccnc2)CCc2c1[nH]c1ccccc21,19% (inactive),-5.69%,,
CCN(CC)C(=O)c1ccc(-c2cccs2)s1,,3.13%,inactive,
O=C(CN1CCN(Cc2ccccc2)CC1)N1CCN(c2ccccc2)CC1,9.16% (inactive),9.09%,,
CC(C)CCNC(=O)CCc1nnc(COc2ccccc2)o1,19.4% (inactive),3.37%,,
CCOC(=O)N1CCN(CC(O)COc2ccccc2C(C)CC)CC1 (centres undefined),,1.1%,,3.66 µM (active)
Cc1cc(C(=O)OCC(=O)NC2CCC(C)CC2)c(C)o1 (centres undefined),8.06% (inactive),1.2%,,
Cc1cnc(C(=O)Nc2cccc(-c3nnc4n3CCCCC4)c2)cn1,,3.24%,inactive,
O=C(Oc1ccc(Cl)c2cccnc12)N1CCCCCC1,2.39% (inactive),0.575%,,
Cc1cc(C)c2nc(N3CCCC(C(=O)NCCN4CCOCC4)C3)sc2c1 (centres undefined),8.41% (inactive),-0.96%,,
O=C(Nc1ccccc1)Nc1nnc(Cc2ccc(F)cc2)s1,,14%,,0.103 µM (active)
CC12CN3CC(C)(CN(C1)C3c1ccc(Cl)cc1)C2 (centres undefined),-3.46% (inactive),-7.54%,,
Cc1ccc(S(=O)(=O)NN2C(=O)c3ccccc3NC2c2ccccc2)cc1 (centres undefined),0.893% (inactive),14.4%,,
Cc1ccc(C(C(=O)NCc2ccc(F)cc2)N(Cc2ccco2)C(=O)c2snc(C(N)=O)c2N)o1 (centres undefined),,-23%,,13 µM (active)
COc1ccccc1CC(=O)NCCc1c[nH]c2ccccc12,,10.3%,,0.231 µM (active)
COc1cc2[nH]c(=O)n(Cc3ccc(C(=O)NCC4CCCO4)cc3)c(=O)c2cc1OC (centres undefined),4.38% (inactive),12.5%,,
O=C(NC1CCSC1=O)c1ccc(Cl)cc1 (centres undefined),-0.574% (inactive),12%,,
Cc1ccc(S(=O)(=O)Nc2ccc(-c3ccc4nncn4n3)cc2)cc1,7.13% (inactive),-22.1%,,
COc1ccc(/C=C/c2nc(-c3ccccc3)cc(=O)[nH]2)cc1,-10.7% (inactive),-10.9%,,

SMILES,"lipid storage change, negative = inhibition",cell number change,outcome,Potency
O=C(CNC(=O)c1ccco1)OCC(=O)c1ccc(Cl)cc1,-4.23% (inactive),3.11%,,
CCOC(=O)c1c(NC(=O)c2cccnc2)sc(C(C)=O)c1C,,5.18%,inactive,
C/C(=N\NC(=O)c1nnn(-c2nonc2N)c1CSc1ccccc1)c1ccco1,,,inactive,
Cc1sc2nc(-c3cccs3)oc(=O)c2c1C,0.745% (inactive),5.53%,,
O=C(O)C1CC=CCC1C(=O)Nc1cc(Cl)ccc1Cl (centres undefined),3.72% (inactive),-10.1%,,
CCCCn1nc2cc(C(=O)NCc3ccc(OC)cc3)ccc2c1OCC,-10.4% (inactive),-2.9%,,
Cc1ccc(OCC(O)CN2CCN(c3ccccc3)CC2)cc1 (centres undefined),15.5% (inactive),-26.7%,,
O=C(O)C1C2C=CC(O2)C1C(=O)Nc1ccc(S(=O)(=O)N2CCc3ccccc32)cc1 (centres undefined),18.4% (inactive),-9.33%,,
CCOC(=O)C1CCCN(C(=O)c2cc(S(=O)(=O)Nc3ccccc3OC)ccc2C)C1 (centres undefined),7.98% (inactive),12%,,
O=C(COC(=O)c1ccc(S(=O)(=O)NCc2ccco2)cc1)NCC1CCCCC1,,-12.1%,,25.9 µM (active)
COc1cccc(NC(=O)CN(C)C(=O)c2ccccc2-c2nc3ccccc3s2)c1,,-6.15%,inactive,
Cc1ccc(C(C)C)c(OCC(=O)NNC(=O)CC2OC(=O)c3ccccc32)c1 (centres undefined),,,inactive [at 0.0737 µM],
Cc1ccc2[nH]c(O)c(N=NC(N)=S)c2c1,-0.73% (inactive),9.04%,,
COc1ccc(OC2C(=O)N(Cc3ccc(F)cc3)C2c2ccc(OC)c(OC)c2)cc1 (centres undefined),,,inactive,
Cn1c(=O)c2cc3c(nc2n(C)c1=O)CC(c1ccccc1)CC3=O (centres undefined),-3.1% (inactive),11.1%,,
CCCS(=O)(=O)N1CCCC(C(=O)NCCc2ccccc2)C1 (centres undefined),4.64% (inactive),1.16%,,
COc1ccc(C2CC2/C(C)=N/OC(=O)c2cccs2)cc1 (centres undefined),,,inactive,
CC(CNC(=O)Cn1ccc2cc(S(=O)(=O)N3CCCC3)ccc21)c1ccccc1 (centres undefined),,5.34%,inactive,
Cc1ccc(SC(C)C(=O)Nc2ncn[nH]2)cc1 (centres undefined),,,inactive,
Cc1cccc(N(NC(=O)C(C)(C)O)C(=O)c2ccccc2)c1,-3.6% (inactive),7.68%,,
Cc1ccnc2c1ccc1c(C)ccnc12,,-0.829%,inactive,
CN1/C(=C/C=C(C#N)C#N)C(C)(C)c2ccccc21,,7.31%,,7.31 µM (active)
CN1c2ccsc2C(O)=C(C(=S)Nc2ccccc2)S1(=O)=O,,15.4%,,18.4 µM (active)
COc1cc2c(cc1OC)C(c1cccc([N+](=O)[O-])c1)NC(=O)C2 (centres undefined),11.9% (inactive),-2.94%,,
O=C(c1cccc(Cl)c1)N1CCCC(C(=O)N2CCCCCC2)C1 (centres undefined),-16.5% (inactive),-0.867%,,

SMILES,"lipid storage change, negative = inhibition",cell number change,outcome,Potency
Cn1ccs/c1=N\S(=O)(=O)c1ccc(C(C)(C)C)cc1,,-15.3%,,16.4 µM (active)
Cc1nc2cc(Nc3nnc(-c4ccccc4)c4ccccc34)ccc2n1C,,-29.7%,,11.6 µM (active)
O=Cc1cccn1-c1sc2c(c1C(=O)O)CCCC2,0.304% (inactive),-5.54%,,
O=C(CN1C(=O)/C(=C\c2cccc(Cl)c2)Oc2ccccc21)N1CCN(c2ccccn2)CC1,21.7% (inactive),,,
O=C1/C(=C/c2cccs2)SC(=S)N1CCCC(=O)N(CCO)c1ccccc1,-14.3% (inactive),6.09%,,
O=C(O)C1CC=CCC1C(=O)NCCc1ccccc1 (centres undefined),,3.33%,,23.1 µM (active)
CC(C)[C@H](NS(=O)(=O)c1ccccc1)C(=O)OCn1nnc2ccccc2c1=O,-13.3% (inactive),,,
NS(=O)(=O)c1cc(Cl)c(NC(=O)COC(=O)c2ccccn2)c(Cl)c1,8.46% (inactive),16.5%,,
Cc1ccc(S(=O)(=O)NCCCC(=O)N2CCC(C)CC2)cc1,,-15.3%,,16.4 µM (active)
O=C(NC1CCCC1)C(c1ccncc1)N(C(=O)Cc1cccs1)c1ccc(F)cc1 (centres undefined),,3.33%,,29.1 µM (active)
COc1ccccc1-n1c(SCC(=O)Nc2nnc(C)s2)nc2c(c1=O)SCC2,0.949% (inactive),4.2%,,
CC(=O)n1cc([C@@H]2C=C(C(=O)NCc3ccccc3)O[C@H](OCCCCO)C2)c2ccccc21,-13% (inactive),-1.9%,,
CCCCCCC(=O)Oc1ccc(N2C(=O)CCC2=O)cc1,0.0787% (inactive),-4.94%,,
NS(=O)(=O)c1ccc(NC(=O)CSC2=NC(=O)C(c3ccccc3)C(=O)N2)cc1 (centres undefined),-4.72% (inactive),-0.978%,,
CC1CCN(Cc2nnnn2-c2ccc(Cl)cc2)CC1,,-6.07%,,13 µM (active)
Cc1ccc(C(=O)N2CCC3(CC2)Oc2ccc(F)cc2C(=O)C32CC(c3ccccc3)=NO2)s1 (centres undefined),11.6% (inactive),11.1%,,
CCOC(=O)COc1ccc(C)cc1-c1ccno1,,,inactive,
Cc1ccc(O)c(NC(=O)C2=CC(c3cccs3)=NS(=O)(=O)N2C)c1,-11.7% (inactive),-6.05%,,
COCCCn1c(C(=O)N2CC(C)OC(C)C2)cc2c(=O)n3cccc(C)c3nc21 (centres undefined),,0.298%,inactive,
Cc1nc(CS(=O)(=O)c2ccccc2)cc(Sc2ccc(Cl)cc2)n1,,,inactive,
O=C(CSc1nnnn1-c1ccccc1)N1N=CCC1c1ccccc1 (centres undefined),,-5.17%,inactive,
O=C(CCNC(=O)c1ccccc1)Nc1nc2ccccc2s1,,12%,,3.66 µM (active)
C/C(=C\c1cc2ccccc2o1)C1Nc2cccc3cccc(c23)N1,19.1% (inactive),7.96%,,
CN1CCN(C(c2ccc(Br)cc2)c2cc(Cl)c3cccnc3c2O)CC1 (centres undefined),,5.13%,,20.6 µM (active)
CCC(C)NC(=O)[C@H]1N2C(=O)c3ccccc3C2SC1(C)C (some centres undefined),-2.79% (inactive),25%,,
